Source: the supplement of paper PMC6555819

Key:
Assay in all cases: PBM binding z-score (relative to random genomic background probes); higher = stronger binding; sequences stand for … in GC…GCGATTGACAGCGTAGAATGAAGG
[1] = tested on: RARb homodimer (NR concentration 270 nM)
How it was run: (§1)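 Custom Agilent 4×180K protein-binding microarrays carried double-stranded probes, each with a 34-nt variable region. These regions held direct-repeat seeds, single-nucleotide variants, half-site ablations and random human genomic background sequences. Ligand-free nuclear receptor dimers were incubated on the arrays for 1 h, antibodies against each partner (one per run) detected binding, and scanned fluorescence was regression-normalized. Binding z-scores take the random background probes as reference.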

[2] = tested on: RARg:RXRa (NR concentration 270 nM, RXRa partner concentration 90 nM)
How it was run: as §1

[3] = tested on: RARg homodimer (NR concentration 270 nM)
How it was run: as §1

[4] = tested on: RXRa DBDmut IVT, anti-RXR (DBD mutation: RXRa K156A/R161A, NR concentration 90 nM)
How it was run: as §1

[5] = tested on: RXRa homodimer (NR concentration 180 nM)
How it was run: as §1

[6] = tested on: THRa:RXRa (NR concentration 90 nM, RXRa partner concentration 90 nM)
How it was run: as §1

[7] = tested on: THRa homodimer (NR concentration 90 nM)
How it was run: as §1

[8] = tested on: VDR homodimer (NR concentration 270 nM)
How it was run: as §1

Row | Sequence | PBM binding z-score [1] | PBM binding z-score [2] | PBM binding z-score [3] | PBM binding z-score [4] | PBM binding z-score [5] | PBM binding z-score [6] | PBM binding z-score [7] | PBM binding z-score [8]
1 | AGAACGAGGGCAATGAGTTGATAGCCCGGGTGGC | 0.793 | 0.874 | 1.57 | 1.84 | 0.855 | 0.913 | -0.362 | 2.96
2 | CGTCAAAGTTCCAGGTAACGTAACAGAAAGCAGC | -0.0356 | 0.18 | 0.454 | 0.141 | 0.0249 | 0.992 | 0.691 | 0.0156
3 | CGAACGAGGGCATGACTTGATAGCAAATGCCGAT | 0.668 | 1.26 | 1.54 | 2.16 | 0.981 | 1.2 | -0.168 | 0.849
4 | CCTTACGGGTCACGAGGTTATTGCACGACGAGCG | 4.19 | 6.12 | 5.46 | 1.83 | 7.15 | 3.67 | 1.4 | 2.55
5 | AGAATGAGGTTACCAAAGACCAGGGAAACGCTTG | 0.685 | 2.01 | 1.51 | 1.02 | 2.79 | 2.87 | 0.659 | 0.4
6 | CCTAGTTGGTCAGGAGGTCGCACACCGGATATGA | 2.18 | 2.4 | 1.98 | -0.149 | 1.86 | 1.66 | 0.99 | 1.59
7 | CAAACTAGGTCCAAGGTCAAAGTCGAGCCAACCA | 3.79 | 3.98 | 3.24 | 2.47 | 4.04 | 3.64 | 2.62 | 3.42
